This passage reports inhibition results from PubChem BioAssay AID1845 (The Scripps Research Institute Molecular Screening Center, 2009).

Screen size: about 290,000 compounds; about 490 (0.17%) were called active. The sample holds actives, similar compounds and a random draw of the others, so the mix is not that of the screen. Cut-off read from the data, not from the text of the source: active = inhibition above about 37%; inactive = the rest.

Usually inhibition stands for the relative decrease from the control value, in per cent.

The assay is described as follows: DNA intercalator displacement agents – biochemical, FID fluorescence, artefact control for HCV NS3 helicase inhibitor project, primary screen (AID 1845).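 Note: 0% = vehicle and 100% = reference compound; higher means more ethidium bromide displaced from hairpin DNA.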 The settings on record: DNA fluorescent intercalator displacement, at 7.9 µM, hits give high values.
In the case of `C#CCOCCOCCOCCNc1nc(N2CCN(C(=O)[C@H](CCCCN)n3cc([C@@H](N)C(C)CC)nn3)CC2)nc(N2CCN(C(=O)[C@H](Cc3ccc(O)cc3)n3cc([C@@H](N)C(C)CC)nn3)CC2)n1` (some centres not stated), the inhibition is 55.6% (active).
The result for `O=C(O)CCCN1C(=O)C2C3c4ccccc4C(c4ccccc43)[C@@H]2C1=O` (some centres not stated) reads -12.3% (inactive).
Turning to `Cc1ccc(C2CC(c3cccc(NS(C)(=O)=O)c3)=NN2S(C)(=O)=O)cc1` (configuration not stated), the inhibition was -20.2% (inactive).
For the compound `O=C1NC(c2ccc(-c3ccccc3[N+](=O)[O-])o2)C(C(=O)c2ccc(Cl)cc2)C(O)(C(F)(F)F)N1` (configuration not stated), the inhibition was -16.8% (inactive).
The figure for `Cc1ccc2c(c1)N(CC(=O)N1CCC(O)CC1)C(=O)CO2` is -5.64% (inactive); for `Cc1ccoc1C(=O)Nc1cccc(Oc2ccccc2)c1` it is -5.38% (inactive).
Turning to `CC1CN(C(=O)CCC(=O)NC2CCN(Cc3ccccc3)CC2)c2ccccc2O1` (configuration not stated), the inhibition is 2.82% (inactive).
On to `COc1ccc(CCNC(=O)CN2C(=O)CCSc3ccccc32)c(OC)c1`, for which the inhibition was -32% (inactive).
The result for `Cc1c2cnn(CC(=O)NCCCN3CC(C)CC(C)C3)c(=O)c2c(C)n1Cc1ccc(Cl)cc1` (configuration not stated) reads 37.1% (active).
The result for `C=CCOc1ccc(/C=C/C(=O)OCC(=O)NC2CCCCCC2)cc1` reads -19.4% (inactive); that for `CC(=O)Nc1ccc(Nc2c3ccccc3nc3ccccc23)cc1`, 70.8% (active).
The figure for `COc1cccc(CNc2nc(C(F)(F)F)nc3ccccc23)c1` is -5.57% (inactive); for `NC(=O)C1CC(=O)N(c2ccc(OCC(=O)NCc3ccccc3)cc2)C1` (configuration not stated) it is -4.26% (inactive); for `CC(=O)Nc1ccc(NC(=O)COc2ncnc3ccccc23)cc1` it is -0.17% (inactive).
With `CC1CN(C(=O)CCC(=O)NCCCN2CCC(Cc3ccccc3)CC2)c2cc(Cl)ccc2O1` (configuration not stated), the inhibition was 41.2% (active).
The figure for `Cc1cc(-c2nnc(CCC(=O)NC(c3ccccc3)c3ccccc3)o2)no1` is -7.1% (inactive).
With `O=C(N/N=C/c1ccc(OCC2COCCO2)cc1)c1ccc(Br)cc1` (configuration not stated), the inhibition was -19.9% (inactive).
The result for `CCOC(OCC)c1ccc(/C=C\c2nccc(N)n2)cc1` reads -11.1% (inactive); that for `O=C(O)c1ccc2c(=O)n3c(nc2c1)/C(=C/c1ccc(Cl)c([N+](=O)[O-])c1)CC3`, -14.2% (inactive); that for `COc1ccc(Br)cc1CN(C)CC(=O)Nc1cc([N+](=O)[O-])ccc1OC`, 0.14% (inactive).
The result for `CC(C)c1nc2cc(C(=O)NC(C)c3cnn(C)c3)ccc2o1` (configuration not stated) reads -13.1% (inactive).
The result for `CCCCc1nc(SCC(=O)Nc2nnc(C(C)C)s2)n[nH]1` reads -16.5% (inactive).
Consider `COCCNC(=O)c1ccc(S(=O)(=O)c2ccc(Cl)cc2)c(NC(C)=O)c1`, for which the inhibition was 0.74% (inactive).
As to `COc1ccc(C(=O)COC(=O)Cn2cnc3c2c(=O)n(C)c(=O)n3C)c(OC)c1`, the inhibition was -23% (inactive).
Take `COc1ccc(NC(=O)NNC(=O)COc2cc(C)c(Cl)c(C)c2)c(OC)c1`: the inhibition was -28% (inactive).
In the case of `O=C(c1ccc[nH]c1=S)N1CCN(S(=O)(=O)c2ccc(Br)cc2Cl)CC1`, the inhibition is -16.3% (inactive).
The figure for `NS(=O)(=O)c1ccc(CCNc2nc(C(F)(F)F)nc3ccccc23)cc1` is -2.69% (inactive); for `Cc1cc(C)n(CCNS(=O)(=O)c2ccc(Cl)cc2)n1` it is -8.78% (inactive).
Consider `CN1CCN(S(=O)(=O)c2cccc(C(=O)Nc3cccc(S(N)(=O)=O)c3)c2)CC1`, for which the inhibition is 12.4% (inactive).
In the case of `Cc1cc([N+](=O)[O-])ccc1NC(=O)c1ccc(NC(=O)C(C)C)cc1`, the inhibition is -1.34% (inactive).
On to `CN(C)C(=O)CCC(=O)N1CCCCC1C(=O)Nc1ccc(Oc2ccccc2F)cc1` (configuration not stated), for which the inhibition is -34% (inactive).
The figure for `Cc1nnc(SCC(=O)N2c3ccccc3C(C)(c3ccc(Cl)cc3)CC2(C)C)s1` (configuration not stated) is -27.2% (inactive); for `Cc1sc2nc(SCCO)n(-c3ccccc3)c(=O)c2c1C` it is -17.8% (inactive).
The result for `O=C(CSc1nc2nccnc2c(=O)n1Cc1cccs1)Nc1ccccc1F` reads -11.4% (inactive); that for `Clc1cc(NC2CCCCC2)ncn1`, -15.2% (inactive); that for `CC(C)(C)OC(=O)CNC(=O)c1[nH]cnc1C(=O)N[C@@H](Cc1ccccc1)C(=O)OCc1ccccc1`, -34.4% (inactive).
The figure for `Cc1cccc(-c2nc(CS(=O)CC(=O)NC(C)CCc3ccccc3)c(C)o2)c1` (configuration not stated) is -57.2% (inactive); for `COc1ccc(CSc2nnnn2-c2ccc(O)cc2)cc1F` it is -6.37% (inactive).
With `O=C(Nc1ccc([N+](=O)[O-])cc1)OCCc1ccccn1`, the inhibition is 5.74% (inactive).
In the case of `O=C(NCCN1CCOCC1)c1cc(-c2cccs2)nc2ccccc12`, the inhibition was 3.9% (inactive).
Turning to `O=CN1CCN(C(=O)c2ccc3c(c2)OCO3)CC1`, the inhibition was -1.4% (inactive).
The result for `O=C(c1c(F)cccc1F)N1CCN(c2ncc(Br)cn2)CC1` reads -20.1% (inactive).
The figure for `Cc1ccc(C(=O)N/C(=C\c2cn(S(=O)(=O)N(C)C)c3ccccc23)C(=O)N2CCCC2)cc1` is -52.8% (inactive).
The result for `CC(C)[C@@H](NC(=O)OC(C)(C)C)C(=O)NCC1CCC(C(=O)N[C@@H](Cc2ccccc2)C(=O)O)CC1` (some centres not stated) reads -37.5% (inactive); that for `OCCNc1nc(Nc2ccc(Cl)c(Cl)c2)nc2ccccc12`, 40.6% (active).
With `CN(CC(=O)Nc1c(Cl)cccc1Cl)C(=O)CNC(=O)C1CCCCC1`, the inhibition is -9.61% (inactive).
In the case of `C/C(=N\Nc1cccc(C(=O)O)c1)c1ccc2c(c1)Nc1ccccc1S2`, the inhibition is -16.1% (inactive).
The result for `CCOC(=O)c1c(NC(=S)NC)sc2c1CCCC2` reads -4.6% (inactive).
The result for `NC(=O)c1cc(S(=O)(=O)NCCCc2ccco2)cs1` reads -3.13% (inactive); that for `CN1CCN(c2ccc(S(=O)(=O)N3CCCCC3)cc2NC(=O)Cc2ccccc2F)CC1`, 17.4% (inactive); that for `CCOC(=O)C(NS(=O)(=O)c1ccc(C)cc1)(C(F)(F)F)P(=O)(OCC(C)C)OCC(C)C` (configuration not stated), -11.5% (inactive).
`Cc1cc(=O)[nH]c(Nc2cccc(Br)c2)n1`: the inhibition was -6.32% (inactive).
The figure for `O=C1C(=O)N(CCN2CCOCC2)C(c2cccc(Cl)c2)/C1=C(/O)c1ccc2c(c1)OCO2` (configuration not stated) is -31.7% (inactive); for `NC(=O)COC(=O)c1ccc2c(c1)C(=O)N(Cc1ccco1)C2=O` it is -2.94% (inactive); for `CCCCCCc1cc2cc(-c3nnc(-c4cccc(OC)c4)o3)c(=O)oc2cc1O` it is 0.28% (inactive).
The result for `COc1ccc(NC(=O)CSc2nc3ccccc3c(=O)n2C)cc1` reads -13.4% (inactive); that for `Oc1c(Cl)cc(Cl)c(Cl)c1Cc1c(O)c(Cl)cc(Cl)c1Cl`, 42.8% (active).
The result for `CCOc1ccc(NC(=O)c2ccc(NC(=O)C3CCCO3)cc2)cc1` (configuration not stated) reads -28.7% (inactive); that for `CCN(CC)CCNC(=O)Cn1cnc2sc(C)c(S(=O)(=O)N3CCOCC3)c2c1=O`, 11.1% (inactive); that for `Cc1cc(C)c2nc3nc(C)cc(C)c3c(N)c2c1`, 62.7% (active).
Consider `COc1ccc(NC(=O)CN2C(=O)COc3ccc(S(=O)(=O)N4CCOCC4)cc32)c(OC)c1`, for which the inhibition was -13.3% (inactive).
Turning to `CCC1OC(c2ccc([N+](=O)[O-])cc2)=Nc2ccccc21` (configuration not stated), the inhibition was 0.06% (inactive).
The result for `COc1ccc(C(=O)N2CCCCC2C(=O)Nc2ccc(-n3nc(C)cc3C)cc2)o1` (configuration not stated) reads -43.5% (inactive).
As for `C#CCOCCOCCOCCNc1nc(N2CCN(C(=O)[C@H](Cc3ccc(O)cc3)n3cc(C(N)CC(C)C)nn3)CC2)nc(N2CCN(C(=O)[C@H](CCC(=O)O)n3cc(C(N)[C@H](C)CC)nn3)CC2)n1` (some centres not stated), the inhibition was 17.7% (inactive).
The figure for `c1ccc2cc3c(NCCN4CCOCC4)ccnc3cc2c1` is 63.9% (active); for `COc1cccc(NC(=O)N2C3CCCC2CC(NC(C)=O)C3)c1` (configuration not stated) it is -3.46% (inactive).
The result for `OCCN1CCN(c2nnc(-c3ccccc3)c3ccccc23)CC1` reads -5.67% (inactive); that for `O=C(Cn1c(NCCO)nc2ccccc21)c1ccc(Cl)cc1Cl`, 8.95% (inactive).
Turning to `CCN(CC(=O)Nc1ccccc1OC)C(=O)Cn1cnc2ccccc2c1=O`, the inhibition is -5.22% (inactive).
Turning to `CC[n+]1cc(C)ccc1/C=C/c1ccc(N(C)C)cc1`, the inhibition is -33.2% (inactive).
With `Cc1ccc(Nc2c3c(nc4ccccc24)CCC3)cc1`, the inhibition is 6.54% (inactive).
Consider `O=C1c2ccccc2C(=O)c2c1cccc2N1CCN(CCO)CC1`, for which the inhibition was 53.2% (active).
Consider `O=S(=O)(NCC1CC1)c1ccc(F)c(Cl)c1`, for which the inhibition is -2.55% (inactive).
`C#CCOCCOCCOCCNc1nc(N2CCN(C(=O)[C@H](C(C)C)n3cc(CCO)nn3)CC2)nc(N2CCN(C(=O)[C@H]([C@@H](C)CC)n3cc(CCCN=C(N)N)nn3)CC2)n1`: the inhibition was 21.4% (inactive).
The result for `COc1ccc(CC(=O)NC2CCSc3ccccc32)cc1OC` (configuration not stated) reads -19.9% (inactive).
The result for `CCc1ccc(-c2cc(C(=O)NN3CCN(C)CC3)c3ccccc3n2)cc1` reads 16.5% (inactive); that for `COc1ccccc1N1CCN(c2ncnc3sc(C)c(-c4ccccc4)c23)CC1`, -38.6% (inactive).
The result for `C#CCOCCOCCOCCNc1nc(N2CCN(C(=O)C(Cc3ccc(O)cc3)n3cc(C(N)CC(C)C)nn3)CC2)nc(N2CCN(C(=O)C(Cc3ccc(O)cc3)n3cc(C(N)C(C)CC)nn3)CC2)n1` (configuration not stated) reads 46.3% (active); that for `CC(CCc1ccc(O)cc1)NCc1ccc(Cl)cc1Cl` (configuration not stated), 12.2% (inactive); that for `O=C(NC1CCCCC1)C1CCC(CNS(=O)(=O)c2ccccc2)CC1` (configuration not stated), -36.5% (inactive).
On to `CC(=O)c1ccc(NC(=O)c2sc3nc4n(c(=O)c3c2C)CCCCC4)cc1`, for which the inhibition was -25.9% (inactive).
With `CCC(C(=O)NCCC(C)C)N(Cc1ccccc1Cl)C(=O)c1snc(C(N)=O)c1N` (configuration not stated), the inhibition is -29.9% (inactive).
